Assay results reported in the supplement of paper PMC10338343.
± gives the standard deviation.

Tested on: MILI (PIWIL2) piRISC loaded with L1MC piRNA (26 nt)
Assay: pre-steady-state target cleavage rate (min^-1); guide: L1MC piRNA 5'p-UAACUAAAUACUAUGCAAGCUGUAGG; MIWI and MILI are mouse PIWI proteins and EfPiwi is from a freshwater sponge; tags in brackets are library labels; higher = faster piRNA-guided slicing of the target
Method in brief: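 The method was Cleave-'n-Seq, in which uncleaved targets from a transcribed, DNA-blocked target RNA library were sequenced after exposure to active affinity-purified piRISC carrying one synthetic guide, with or without GTSF1 partner protein. Reactions contained 0.1 nM library, 1 nM piRISC and, where present, 500 nM GTSF1 in HEPES–potassium acetate buffer at 33 °C for 0–8 or 0–960 min. Reads were normalised to depth and to weakly complementary targets, three trials were pooled, and k3 was capped at 0.0001 min^-1. The pre-steady-state cleavage rate came from a burst-and-steady-state fit.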

[1] = auxiliary factor: 500 nM mouse GTSF1
[2] = auxiliary factor: none (no GTSF1)

Sequence	pre-steady-state target cleavage rate [1]	pre-steady-state target cleavage rate [2]
UCCUGGAUGUCGAUGCAUAGUAUGUUAGUUA	0.0347 ± 0.0076	0.00559 ± 0.0031
UCCUGGAUCAGCUAGCAUAGUUUUUAGUUA	0.0366 ± 0.0073	0.00382 ± 0.0025
UCCUGGAUGAGCAUGCAUAGUUUUUAGUUA	0.0197 ± 0.0099	0.00788 ± 0.0023
UCCUGGAUGUGCAUGCUUAGUAUUUAGUUA	0.0349 ± 0.011	0.0103 ± 0.0032
UCCUGGAUGUGCUAGCAUACUAUUUAGUUA	0.0195 ± 0.0053	0.00539 ± 0.002
UCCUGGAUGUCGUCGCAUAGUAUUUAGUUA	0.0893 ± 0.012	0.00436 ± 0.0024
UCCUGGAUGUGCCUGCAUAGUAUUUAGUUA	0.0999 ± 0.015	0.00951 ± 0.003
UCCUGGAUGUGCUUGCAAAGUAUUUAGUAA	0.033 ± 0.0074	0.00287 ± 0.0025
UCCUGGAUGUGCUUGCAUAGUAUUUUAGUUA	0.101 ± 0.018	0.0102 ± 0.0031
UCCUGGAUGUCCUUGCAAUGUAUUUAGUUA	0.0105 ± 0.0042	0.00626 ± 0.0014
UCCUGGAUGAGCUUGCUUACUAUUUAGUUA	0.0357 ± 0.0051	0.00365 ± 0.0025
UCCUGGAUGUCGUUGCAUAGUGUUUAGUUA	0.0461 ± 0.01	0.00452 ± 0.0029
UCCUGGAUGUCGAUGCAUAGUAUAUAGUUA	0.143 ± 0.028	0.00598 ± 0.0024
UCCUGGAUGUGCAUGCAUAGUAUUUUGUUA	0.0798 ± 0.018	0.00327 ± 0.0032
UCCUGGAUGUCGUUGCAAAGUAUUUAGUUA	0.0181 ± 0.0047	0.00739 ± 0.0022
UCCUGGUACAUGCUUGCAUAGUAUUUAGUUA	0.131 ± 0.018	0.00627 ± 0.0036
UCCUGGAUGUGGUUGCAUAGAAUUUAGUUA	0.0151 ± 0.0063	0.00318 ± 0.0028
UCCUGGAUGUCGUUGCAUAGUAUUUAGUUG [g2:g18:cont:t1G]	0.1 ± 0.016	0.00688 ± 0.003
UCCUGGAUGAGCUUGCAUAGUUUUUUGUUA	0.0139 ± 0.0061	0.00346 ± 0.003
UCCUGGUACAGCUUGCAUAGUAUUUAAUUA	0.0793 ± 0.022	0.00528 ± 0.0035

Sequence	pre-steady-state target cleavage rate [1]	pre-steady-state target cleavage rate [2]
UCCUCCUCCAGCUUGCAUAGUAUUUAGUUA	0.265 ± 0.019	0.00605 ± 0.0026
UCCUGGUACAGCUUGCAUAGUAUUUAGUUA [g2:g24:cont:t1A]	0.277 ± 0.018	0.0215 ± 0.0056
UCCUGGAUGUCGUUGCAUAGUAUUUAGUGUA	0.17 ± 0.027	0.00477 ± 0.0035
UCCUGGAUCAGCUAGCAUAGUAUUUAGAUA	0.0957 ± 0.019	0.00275 ± 0.0026
UCCUGGAUGUGCUUGCAAUGUAUUUAGUUA	0.0104 ± 0.005	0.0111 ± 0.0028
UCCUGGAUGAGCUUGCAUAGUUAUUAGUUA	0.00731 ± 0.0048	0.00364 ± 0.0023
UCCUGGUACAGCUUGCUAAGUAUUUAGUUA	0.123 ± 0.015	0.00432 ± 0.0026
UCCUGGUACAGCUUGCUAUGUAUUUAGUUA	0.0246 ± 0.0085	0.00465 ± 0.0027
UCCUGGAUGAGCUUGAUAGUAUUUAGUUA	0.017 ± 0.0068	0.00442 ± 0.0028
UCCUGGAACAGCUUGCACAGUAUUUAGUUA	0.169 ± 0.014	0.0128 ± 0.003
UCCUGGAUGUCCUUGCAUGGUAUUUAGUUA	0.0346 ± 0.011	0.00814 ± 0.0026
UCCUGGAACAGCUUGCAUAGAUAUUUAGUUA	0.0184 ± 0.0071	0.00387 ± 0.0025
UCCUGGUACAGCUUGGAUAGUAUUUUGUUA	0.0944 ± 0.022	0.00486 ± 0.0048
UCCUGGUACAGCAACCAUAGUAUUUAGUAA	0.313 ± 0.064	0.00382 ± 0.0021
UCCUGGAUGUCGAUGCAUAGUAUCUAGUUA	0.0915 ± 0.017	0.00396 ± 0.0023
UCCUGGAUGUCGAAGCAUAGUAUUUGGUUA	0.0178 ± 0.0055	0.00505 ± 0.0019
UCCUGGAUGUCGUUGCAUAGUAUGUUAGUUA	0.203 ± 0.042	0.00861 ± 0.0031
UCCUGGAUGUGCCUUGCAUAGUAUUUAGUUA	0.111 ± 0.022	0.00996 ± 0.0032
UCCUGGAUGUCAUUGCAUAGUAUUUAGUUA	0.0928 ± 0.015	0.0087 ± 0.0027
UCCUGGAUGUGCUUGCAUUGUUUUUAGUUA	0.00733 ± 0.005	0.00335 ± 0.0032

Sequence	pre-steady-state target cleavage rate [1]	pre-steady-state target cleavage rate [2]
UCCUGGAUGUGCUUGAAUAGUAUUUAGUUA	0.127 ± 0.013	0.00936 ± 0.0025
UCCUGGAUGUCGUUGCAUAGUAUUUAAGUUA	0.191 ± 0.032	0.00676 ± 0.0028
UCCUGGUACAGGUUGCAUAGUAUUUACAAA	0.0239 ± 0.011	0.00315 ± 0.003
UCCUGGAUCAGCUUCGUUAGUAUUUAGUUA	0.0434 ± 0.0096	0.00279 ± 0.0024
UCCUGGAUGUGCUUGCAUAGUAUUUAUGUUA	0.109 ± 0.021	0.0053 ± 0.0027
UCCUGGAUGAGCUUGCAUAGGUAUUUAGUUA	0.00411 ± 0.0031	0.00493 ± 0.0023
UCCUGGAACAGCUUGGAUUGUAUUUAGUUA	0.0767 ± 0.011	0.00295 ± 0.0026
UCCUGGUACAGCUACCAUAGUAUUUAGUAA	0.28 ± 0.04	0.00528 ± 0.0023
UCCUGGAUGUCGAUGCAUAGUAUUUAGUUU [g2:g17:cont:t1U]	0.09 ± 0.011	0.00618 ± 0.0021
UCCUGGAUGUCGAAGCAUAGUAUCUAGUUA	0.0263 ± 0.0077	0.00418 ± 0.0019
UCCUGGAACAGCUUGCUUAGUAUAUAGUUA	0.241 ± 0.02	0.00532 ± 0.0022
UCCUGGAUGAGCUUGCAUAGAUUUUAGUUA	0.0099 ± 0.0044	0.00304 ± 0.0029
UCCUGGAUGUGCUGCAUAGUAUUUAGUUA	0.0672 ± 0.009	0.00895 ± 0.0024
UCCUGGAUGUGUUUGCAUAGUAUUUAGUUA	0.16 ± 0.019	0.00817 ± 0.0033
UCCUGGUACAGGUUGCAUAGUUUUUAGUUA	0.039 ± 0.011	0.00732 ± 0.0043
UCCUGGAUGUCCUUGCAUAGUAAUUAGUUA	0.111 ± 0.019	0.00618 ± 0.0018
UCCUGGAUCAGCUUGGUAAGUAUUUAGUUA	0.0316 ± 0.0076	0.00588 ± 0.0023
UCCUGGAUGUCGAUGCAUAGUAAUUUAGUUA	0.0247 ± 0.008	0.00496 ± 0.0023
UCCUGGAACAGCUUGCUAGUAUUUAGUUA	0.0161 ± 0.0069	0.00397 ± 0.0027
UCCUGGAUGAGGUUGCAUAGUUUUUAGUUA	0.00694 ± 0.0049	0.00583 ± 0.0024
